Measured values reported in PubChem BioAssay AID1285 (Columbia University Molecular Screening Center, 2008).
Hit rate of the full screen: of about 190,000 compounds, about 1,600 (0.84%) were called active.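 How the source made its calls: active means inhibition above a set limit, derived from the sample mean plus 3 SD (cut at about 45% in these data); inconclusive means one replicate passes the limit while the other fails; inactive means the rest.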 This excerpt belongs to a sample that is enriched for actives.

experiment: APP 5'UTR translational reporter suppression – APP 5'UTR luciferase, SH-SY5Y cells, primary screen (AID 1285); settings: SH-SY5Y APP 5'UTR-luciferase reporter, luminescence; at 2 µM; hits give high values

Row | SMILES | inhibition
1 | C/C(CCc1ccccc1)=N\NC(=O)c1ccc(CN2CCOCC2)cc1 | -5.3% (inactive)
2 | COc1cc(Cl)c(C)cc1NC(=O)COC(=O)c1cc(SC)ccc1Cl | 6.6% (inactive)
3 | Cc1nc(-c2ccc(Cl)cc2)sc1C(=O)CBr | 5.2% (inactive)
4 | CCN(CC)C(=O)N(CC)Cc1ccccc1 | -8.7% (inactive)
5 | COc1ccc(NC(=O)c2nc(-n3nc(C)cc3C)ccc2Cl)cc1Cl | 21.2% (inactive)
6 | O=Cc1cn(Cc2ccccc2)nc1-c1cccnc1 | -9.8% (inactive)
7 | O=[N+]([O-])c1cccc(Nc2c3ccccc3nc3ccccc23)c1 | 0.1% (inactive)
8 | COc1ccccc1CNC(=O)COc1ccc(C)nc1[N+](=O)[O-] | -13.3% (inactive)
9 | C/C(=N\N)c1c(-c2ccccc2)c2cc(Br)ccc2[nH]c1=O | -3.6% (inactive)
10 | CC1(C)CC(=O)c2cnc3nc4ccccc4n3c2C1 | -8.9% (inactive)
11 | Cc1ccccc1CCN(CC(=O)NC1CCCCC1)C(=O)c1csnn1 | 11.3% (inactive)
12 | CN(Cc1ccc2nsnc2c1)Cc1nc(Cc2cccc(F)c2)no1 | -3.3% (inactive)
13 | Cc1nc([N+](=O)[O-])c(NCCCO)n1Cc1ccccc1 | 6.3% (inactive)
14 | Cc1ccc2[nH]c(C)c(CCNC(=O)NC3CCCCC3)c2c1 | 2.7% (inactive)
15 | COc1cc(OC)cc(C(=O)N[C@H](C(=O)OCC(=O)NC(C)c2ccccc2)C(C)C)c1 (stereo partly specified) | 14.5% (inactive)
16 | Cc1cnc(NC(=O)CSc2nnc(-c3ccc(Cl)cc3Cl)n2N)s1 | -0.1% (inactive)
17 | O=C(CCC(=O)c1cccs1)NC1CCCCCC1 | -18.6% (inactive)
18 | Cc1ccc2c(c1)C(O)(CC(=O)c1cccc(-n3cccc3)c1)C(=O)N2 (stereo unspecified) | -4.6% (inactive)
19 | COc1cc(OC)cc(C(=O)OCC(=O)Nc2sccc2C(N)=O)c1 | 11.2% (inactive)
20 | CCNC(=O)CCc1nc(-c2ccc(C(C)(C)C)cc2)no1 | 51.8% (active)
21 | COc1ccc(NC(=O)COC(=O)CNC(=O)C2CCCCC2)cc1 | -10.5% (inactive)
22 | O=C(COC(=O)c1cc(S(=O)(=O)N2CCCCC2)ccc1Cl)NCc1ccco1 | 5% (inactive)
23 | CCCn1c(NC(=O)C23CC4CC(CC(O)(C4)C2)C3)nc2ccccc21 | 9% (inactive)
24 | COc1cc2c(cc1OC)CN(C(=O)c1cc(=O)c3ccccc3o1)CC2 | 13.7% (inactive)
25 | N=C1/C(=C/c2cccn2-c2cccc([N+](=O)[O-])c2)C(=O)N=C2SC=CN12 | 17.8% (inactive)
26 | COc1ccc(CC(=O)NC(C)CCc2ccccc2)cc1 (stereo unspecified) | 18.8% (inactive)

Row | SMILES | inhibition
27 | C/C(=N\NC(=O)c1ccc(CSc2nc(C)cc(C)n2)cc1)C1CCCCC1 | -23.6% (inactive)
28 | CCOC(=O)C1=C(C)Nc2nc3ccccc3n2C1c1cccs1 (stereo unspecified) | 6.6% (inactive)
29 | COc1cccc(OCCOc2cccc(/C=N/n3cnnc3)c2)c1 | -90.8% (inactive)
30 | COC(=O)c1c(C)oc2ccc(N(C(=O)Oc3ccccc3)S(=O)(=O)c3ccccc3)cc12 | 0.2% (inactive)
31 | Cc1ccsc1C(=O)N/N=C/c1ccc([N+](=O)[O-])cc1 | -37.2% (inactive)
32 | C=CCn1c(SCC(=O)NCc2ccccc2)nnc1-c1cc(Br)ccc1O | 55.6% (active)
33 | Cc1ccc(-n2[nH]c(C)c(/C=N/NC(=O)c3cccc([N+](=O)[O-])c3)c2=O)cc1C | -33.1% (inactive)
34 | COC(=O)CSc1ncnc2c1cnn2-c1ccc(C)cc1C | -3.9% (inactive)
35 | Cc1cc(C(=O)N/N=C/c2cc([N+](=O)[O-])cc(C)c2O)n[nH]1 | 87.3% (active)
36 | C=CCOC(=O)C1=C(C)NC(SCC(=O)OCC)=C(C#N)C1c1ccc(C)cc1 (stereo unspecified) | -6.5% (inactive)
37 | O=C(Cc1cccs1)N(CC1CCCO1)C1(C(=O)NC2CCCCC2)CCCCC1 (stereo unspecified) | -11.4% (inactive)
38 | CCCC(=O)Nc1nc2ccc(NC(=O)c3cccnc3)cc2s1 | 4.1% (inactive)
39 | C=CS(=O)c1sc(Cl)c(N2CCOCC2)c1[N+](=O)[O-] (stereo unspecified) | 83.2% (active)
40 | CCCC1=Nc2cc(C(=O)NCc3ccco3)ccc2Sc2ccccc21 | 90.1% (active)
41 | O=C(NNC(=S)Nc1ccccc1)c1cccc(S(=O)(=O)N2CCOCC2)c1 | -32.5% (inactive)
42 | COc1ccc(F)cc1S(=O)(=O)Nc1ccc2c(c1)OCO2 | -19.9% (inactive)
43 | CCOC(=O)CN/C=C(\C#N)c1ccc(F)cc1 | -29.3% (inactive)
44 | CCOc1cc(/C=C(/C#N)c2ccc(Cl)cc2)cc(Cl)c1OCC(=O)O | 50.6% (active)
45 | CC(=O)Nc1ccc(S(=O)(=O)N2CCN(C3CCCCCCC3)CC2)cc1 | -4.6% (inactive)
46 | Cc1nn(C)cc1/C=N/NC(=O)c1sc2ccccc2c1Cl | 55.6% (active)
47 | Cc1ccc(S(=O)(=O)C2C(=O)NC3(C)CC2c2ccccc2O3)cc1 (stereo unspecified) | -1.5% (inactive)
48 | COc1cccc(/C(C)=N/Nc2ncc(Cl)cc2Cl)c1 | -24.9% (inactive)
49 | CN1CCC(OC(=O)COc2ccc(Cl)cc2Cl)CC1 | -5.1% (inactive)
50 | CC(C)CC(=O)NC(=S)Nc1ccc(F)cc1F | -8.3% (inactive)
51 | CC(=O)Nc1ccc(Nc2c3ccccc3nc3ccccc23)cc1 | 92.3% (active)
52 | CCOC(=O)c1c(C)[nH]c2c1-c1ccccc1C(=O)C2=O | 95.9% (active)

Row | SMILES | inhibition
53 | O=C(CSc1nnc(-c2cccnc2)n1CCc1ccccc1)NCc1ccccc1 | 4.7% (inactive)
54 | CCOC(=O)c1cnc(-n2nc(C)cc2C)nc1-n1nc(C)cc1C | 6% (inactive)
55 | COc1ccc(Cc2n[nH]c(=S)n2NC(=O)Nc2ccc(C)cc2)cc1 | -47.2% (inactive)
56 | O=C1c2cccc3c([N+](=O)[O-])ccc(c23)C(=O)N1CC1CCCO1 (stereo unspecified) | 53% (active)
57 | COc1ccc(N2C(=O)CC(SC(C)C)C2=O)cc1 (stereo unspecified) | -20.2% (inactive)
58 | CN1CCC(=NNC(=O)c2ccc(N(Cc3ccc(Cl)cc3)S(C)(=O)=O)cc2)CC1 | -0.2% (inactive)
59 | COc1ccc(C(=O)Nc2ccccc2C(=O)N/N=C/c2ccccc2OC)cc1 | -8.9% (inactive)
60 | S=c1[nH]nc(-c2cccnc2)n1/N=C/C(Cl)=C\c1ccccc1 | -36.5% (inactive)
61 | O=C(Nc1cccc([N+](=O)[O-])c1)c1ccc2c(c1)OCO2 | -43.1% (inactive)
62 | COc1ccc2nc(Nc3nc4ccc(NC(C)=O)cc4s3)sc2c1 | -20.2% (inactive)
63 | CN(NC(=O)c1ccccc1)c1nc2ccccc2nc1C(F)(F)F | -3.6% (inactive)
64 | CCOC(=O)C1=C(c2ccc(OC)cc2)C(=O)c2ccccc2C1=O | 59.6% (active)
65 | Cc1cc(/C=N/NC(N)=O)c(C)n1C1CCCCC1 | -4.6% (inactive)
66 | COC(=O)/C=C\C(=O)Nc1cccc([N+](=O)[O-])c1 | 65% (active)
67 | C[N+]1(CC(O)COc2ccccc2)CCN(C(=O)c2ccc([N+](=O)[O-])cc2)CC1 (stereo unspecified) | 0.3% (inactive)
68 | Cc1ccc(S(=O)(=O)N(C)c2ccc(OCC(=O)NC3=NCCS3)cc2)cc1 | -2.9% (inactive)
69 | O=C(Cc1cccs1)N/N=C/c1ccc(OCc2ccccc2)cc1 | 5.4% (inactive)
70 | CCOc1cc(N2CCOCC2)c(OCC)cc1NC(=O)C1=NN(c2cccc(C)c2)C(=O)CC1 | -5.2% (inactive)
71 | CCn1c2ccccc2c2cc(CC(N)=O)ccc21 | 15% (inactive)
72 | Cc1[nH]c2ccccc2c1C(=O)COC(=O)C(C)C | -8.5% (inactive)
73 | CCC(C)(C)c1ccc(Oc2ccc(NC(=O)COC(=O)C3=COCCO3)cc2)cc1 | 45.6% (active)
74 | Oc1c(CN2CCN(c3ccc(F)cc3)CC2)cc(Cl)c2cccnc12 | 8.7% (inactive)
75 | CCOC(=O)N1CCN(C(=O)COc2ccc(Cl)cc2C)CC1 | 49.2% (active)
76 | CCOc1ncccc1C(=O)OCC(=O)NC1CC1 | 17% (inactive)
77 | O=C(NCc1ccc2c(c1)OCO2)c1ccc2c(c1)C(=O)N(CC1CCCO1)C2=O (stereo unspecified) | 3.9% (inactive)
78 | CC(C)N1CCC(=NNc2ccc([N+](=O)[O-])cc2S(=O)(=O)N2CCOCC2)CC1 | 16.2% (inactive)

Row | SMILES | inhibition
79 | Cc1c(/C=N\NC(=O)c2cc3ccccc3o2)c2ccccc2n1C | 78% (active)
80 | O=C(O)COc1ccc(-c2nccc(-c3cccs3)n2)cc1 | 69% (active)
81 | COc1cc(/C=C2\SC(=S)N(Nc3ncc(C(F)(F)F)cc3Cl)C2=O)cc(OC)c1OC | 0.7% (inactive)
82 | CCN(CC)C(=O)CS(=O)CC(=O)Nc1cc(OCCOC)c(Cl)cc1Cl (stereo unspecified) | -14% (inactive)
83 | CC(C)c1nc2ccc(C(=O)O)cc2[nH]1 | -1.3% (inactive)
84 | CCOc1ccc(NC(=O)COc2ccc(C(=O)NC3CCCc4ccccc43)cc2OC)cc1 (stereo unspecified) | -14.3% (inactive)
85 | N#CC1=C(N)Oc2c(sc3ccccc23)C1c1ccco1 (stereo unspecified) | 56.2% (active)
86 | COc1ccc(CC(=O)N/N=C(\C)c2ccccn2)cc1 | 23.4% (inactive)
87 | Cc1cc(C)c2c3c(sc2n1)C(c1ccccc1)C(C#N)=C(N)O3 (stereo unspecified) | 7.5% (inactive)
88 | O=C(COc1cc(Cl)c(Cl)cc1Cl)NCCc1ccccn1 | 1.4% (inactive)
89 | CCN(CC)CCCSc1nc2ccccc2s1 | -15.1% (inactive)
90 | CCOc1cccc(-c2nnc3sc(COc4ccc(OC)cc4)nn23)c1 | -2.3% (inactive)
91 | COc1ccc(CCNC(=O)CC2SC(=Nc3cc(C)cc(C)c3)NC2=O)cc1OC (stereo unspecified) | 2.9% (inactive)
92 | Cc1ccccc1OCCOc1ccc([N+](=O)[O-])cc1/C=N/n1cnnc1 | 45.2% (active)
93 | CCCn1c(N)c(C(=O)CSc2nc3ccccc3c(=O)n2-c2ccc(OC)cc2)c(=O)[nH]c1=O | -3.9% (inactive)
94 | COc1ccc(OC)c(Cc2nnc(CCC(=O)NC3CCCC3)o2)c1 | -10.4% (inactive)
95 | Cc1ccc(NC(=O)c2ccc(Oc3ncccn3)cc2)cc1 | -39.8% (inactive)
96 | COC(=O)C1=C(C)NC(=O)CC1c1ccccc1OC (stereo unspecified) | -15.8% (inactive)
97 | Nc1nnc(SCC(=O)OCc2ccc(Cl)c(Cl)c2)s1 | 86.8% (active)
98 | C/C(=N\NC(=O)Cc1ccc(Cl)cc1)c1ccccn1 | 58.9% (active)
99 | CCO/C=C1\C(=O)N(c2ccc(OCC)cc2)C(=O)c2ccccc21 | -6.3% (inactive)
100 | COc1cccc2c(N/N=C/c3ccco3)cc(C)nc12 | -4.8% (inactive)
101 | CCN(CC)S(=O)(=O)c1ccc(Cl)c(NC(=O)c2ccncc2)c1 | 17.9% (inactive)
